# Experimental data as given in the supplement of paper PMC11634586.
# Structures can show the parent of a compound that is named as a salt.
# Tested on: NCI-H1688
# Assay: inhibition of cell viability relative to untreated control (fraction); higher = stronger growth inhibition, active = 0.5 or more
# Conditions: 30 µM; 24 h
# Description: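 Natural product library (TargetMol, 640 compounds) screened on NCI-H1688 SCLC cells at 30 µM for 24 h; viability by CCK-8 absorbance at 450 nm, normalised to untreated control and expressed as inhibition rate (fraction). Compounds with >50% reduction in viability were selected as hits.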
row,Structure (SMILES),inhibition of cell viability
1,CC(C)=CCC/C(C)=C/C=O [Citral],0.192 (inactive)
2,O=C(O)/C=C/c1ccccc1 [Cinnamic acid],-0.0303 (inactive)
3,N[C@@H](Cc1cc(I)c(Oc2ccc(O)c(I)c2)c(I)c1)C(=O)O [Lyothyronine],0.0198 (inactive)
4,CC(C)=CC[C@@H](O)C1=CC(=O)c2c(O)ccc(O)c2C1=O [Shikonin],0.956 (active)
5,O=C(O)CCCCC1CCSS1 (stereo not given) [Alphalipoic acid],0.0038 (inactive)
6,CC12CCC(CC1=O)C2(C)C [D-Camphor],0.123 (inactive)
7,C/C=C(/C)C(=O)O[C@H]1[C@H](OC(C)=O)[C@@]2(CO)C(CC1(C)C)C1=CCC3[C@@]4(C)CCC(O[C@@H]5O[C@H](C(=O)O)[C@@H](O[C@@H]6O[C@H](CO)[C@@H](O)[C@H](O)[C@H]6O)[C@H](O)[C@H]5O[C@@H]5O[C@H](CO)[C@@H](O)[C@H](O)[C@H]5O)[C@](C)(CO)C4CC[C@@]3(C)[C@]1(C)C[C@H]2O.C/C=C(\C)C(=O)O[C@H]1[C@H](OC(C)=O)[C@@]2(CO)C(CC1(C)C)C1=CCC3[C@@]4(C)CCC(O[C@@H]5O[C@H](C(=O)O)[C@@H](O[C@@H]6O[C@H](CO)[C@@H](O)[C@H](O)[C@H]6O)[C@H](O)[C@H]5O[C@@H]5O[C@H](CO)[C@@H](O)[C@H](O)[C@H]5O)[C@](C)(CO)C4CC[C@@]3(C)[C@]1(C)C[C@H]2O (stereo not given in full) [Escin],0.982 (active)
8,OC[C@H]1O[C@@H]2O[C@H]3[C@H](O)[C@@H](O)[C@@H](O[C@H]4[C@H](O)[C@@H](O)[C@@H](O[C@H]5[C@H](O)[C@@H](O)[C@@H](O[C@H]6[C@H](O)[C@@H](O)[C@@H](O[C@H]7[C@H](O)[C@@H](O)[C@@H](O[C@H]8[C@H](O)[C@@H](O)[C@@H](O[C@H]1[C@H](O)[C@H]2O)O[C@@H]8CO)O[C@@H]7CO)O[C@@H]6CO)O[C@@H]5CO)O[C@@H]4CO)O[C@@H]3CO [Beta-Cyclodextrin],0.0604 (inactive)
9,C[C@H](CCC(=O)O)[C@H]1CC[C@H]2[C@@H]3C(=O)C[C@@H]4CC(=O)CC[C@]4(C)[C@H]3CC(=O)[C@]12C [Dehydrocholic acid],-0.142 (inactive)
10,O=c1ccc2cc(O)c(O)cc2o1 [Esculetin],0.643 (active)
11,COC(=O)C1=CO[C@@H](O)[C@@H]2C(CO)=CC[C@H]12 [Genipin],0.135 (inactive)
12,c1coc(CNc2ncnc3[nH]cnc23)c1 [Kinetin],0.00365 (inactive)
13,Nc1ccccc1C(=O)CC(N)C(=O)O (stereo not given) [Kynurenine],-0.292 (inactive)
14,COC(=O)C1=CO[C@@H](O[C@@H]2O[C@H](CO)[C@@H](O)[C@H](O)[C@H]2O)[C@@H]2C(CO)=CC[C@H]12 [Geniposide],0.00243 (inactive)
15,C=C1CC[C@@H]2[C@](C)(CO)[C@H](O)CC[C@@]2(C)[C@H]1C/C=C1\C=COC1=O [Dehydroandrographolide],0.14 (inactive)
16,CN[C@@H]1[C@@H](O[C@H]2O[C@H](CO)[C@@H](N)[C@H](O)[C@H]2O)OC2C[C@@H](N)[C@@H](O[C@H]3[C@H](O)[C@@H](O)[C@H](N)C[C@@H]3N)OC2[C@@H]1O (stereo not given in full) [Apramycin sulfate],-0.0456 (inactive)
17,O=c1[nH]cnc2c1ncn2[C@H]1C[C@H](O)[C@@H](CO)O1 [2'-Deoxyinosine],-0.00407 (inactive)
18,O=C(O[C@@H]1Cc2c(O)cc(O)cc2O[C@@H]1c1ccc(O)c(O)c1)c1cc(O)c(O)c(O)c1 [(-)-Epicatechin gallate],0.121 (inactive)
19,C/C1=C2N=C(/C=C3N=C(/C(C)=C4\[N-]C(C(CC(N)=O)C4(C)CCC(=O)NCC(C)OP(=O)([O-])OC4C(CO)OC(n5cnc6cc(C)c(C)cc65)C4O)C4(C)N=C1C(CCC(N)=O)C4(C)CC(N)=O)C(CCC(N)=O)C\3(C)C)C(CCC(N)=O)C/2(C)CC(N)=O.[CH3-].[Co+3] (stereo not given) [Methylcobalamin],0.0835 (inactive)
20,Cc1c(C)c2c(c(C)c1O)CC[C@@](C)(CCC[C@H](C)CCC[C@H](C)CCCC(C)C)O2 [Vitamin E],-0.243 (inactive)

row,Structure (SMILES),inhibition of cell viability
1,C[C@H]1[C@H](C)CC[C@]2(C(=O)O)CC[C@]3(C)C(=CC[C@@H]4[C@@]5(C)C[C@@H](O)[C@H](O)[C@@](C)(CO)[C@@H]5[C@H](O)C[C@]43C)[C@H]12 [Madecassic acid],-0.00715 (inactive)
2,CC(C)CCC[C@@H](C)[C@H]1CC[C@H]2[C@@H]3CC[C@H]4CC(=O)CC[C@]4(C)[C@H]3CC[C@]12C [5alpha-Cholestan-3-one],-0.0937 (inactive)
3,CCCCCC=CCC=CCCCCCCCC(=O)OC(COC(=O)CCCCCCCCCCCCCCC)COP(=O)([O-])OCC[N+](C)(C)C [L-α-Phosphatidylcholine],0.136 (inactive)
4,CCNC(=O)CC[C@H](N)C(=O)O [L-Theanine],-0.151 (inactive)
5,NC[C@@H]1O[C@H](O[C@H]2[C@@H](O)[C@H](O[C@@H]3[C@@H](O)[C@H](N)C[C@H](N)[C@H]3O[C@H]3O[C@H](CO)[C@@H](O)[C@H](O)[C@H]3N)O[C@@H]2CO)[C@H](N)[C@@H](O)[C@@H]1O [Paromomycin Sulfate],-0.0298 (inactive)
6,CC(C)(CO)[C@@H](O)C(=O)NCCC(=O)NCCSSCCNC(=O)CCNC(=O)[C@H](O)C(C)(C)CO [D-Pantethine],-0.262 (inactive)
7,CC(C)=CCOc1c2ccoc2cc2oc(=O)ccc12 [Isoimperatorin],-0.0286 (inactive)
8,COc1ccc(-c2coc3cc(O)ccc3c2=O)cc1 [Formononetin],0.0427 (inactive)
9,Cc1cc2nc3c(=O)[nH]c(=O)nc-3n(C[C@H](O)[C@H](O)[C@H](O)COP(=O)(O)O)c2cc1C [Flavin mononucleotide],0.0137 (inactive)
10,Cc1cc(O)cc(O[C@@H]2O[C@H](CO)[C@@H](O)[C@H](O)[C@H]2O)c1 [Orcinol glucoside],0.0244 (inactive)
11,CC[C@H](C)C(=O)O[C@H]1CCC=C2C=C[C@H](C)[C@H](CC[C@@H]3C[C@@H](O)CC(=O)O3)[C@H]21 [Mevastatin],0.86 (active)
12,CC(=O)O[C@]1(C)CC[C@@]23C[C@H]1C(C)(C)[C@@H]2CC[C@H]3C [Cedryl acetate],-0.223 (inactive)
13,C[C@@H]1O[C@@H](O[C@H]2[C@H](O[C@H]3CC[C@@]4(C)[C@@H](CC[C@]5(C)[C@@H]4CC=C4[C@@H]6CC(C)(C)CC[C@]6(C(=O)O[C@@H]6O[C@H](CO[C@@H]7O[C@H](CO)[C@@H](O[C@@H]8O[C@@H](C)[C@H](O)[C@@H](O)[C@H]8O)[C@H](O)[C@H]7O)[C@@H](O)[C@H](O)[C@H]6O)CC[C@]45C)[C@]3(C)CO)OC[C@H](O)[C@@H]2O)[C@H](O)[C@H](O)[C@H]1O [Hederacoside C],0.239 (inactive)
14,COc1cc(C2Oc3cc([C@H]4Oc5cc(O)cc(O)c5C(=O)[C@@H]4O)ccc3OC2CO)ccc1O (stereo not given in full) [Silibinin],0.0271 (inactive)
15,CC(=O)O[C@@]12CO[C@@H]1C[C@H](O)[C@@]1(C)C(=O)[C@H](O)C3=C(C)[C@@H](OC(=O)[C@H](O)[C@@H](NC(=O)OC(C)(C)C)c4ccccc4)C[C@@](O)([C@@H](OC(=O)c4ccccc4)[C@H]21)C3(C)C [Docetaxel trihydrate],0.635 (active)
16,C#C[C@]1(O)CC[C@H]2[C@@H]3CCc4cc(O)ccc4[C@H]3CC[C@@]21C [Ethynyl estradiol],0.639 (active)
17,COc1cc2c(cc1OC)-c1cc3ccc(OC)c(OC)c3c[n+]1CC2 [Palmatine chloride],0.0401 (inactive)
18,COc1ccc(-c2cc(=O)c3c(OC)c(OC)c(OC)c(OC)c3o2)cc1 [Tangeretin],0.299 (inactive)
19,COc1cc(O)c2c(c1)C(=O)c1cc(C)cc(O)c1C2=O [Rheochrysidin],0.0809 (inactive)
20,C[C@@H]1O[C@@H](O[C@H]2[C@H](Oc3cc(O)c4c(=O)cc(-c5ccc(O)cc5)oc4c3)O[C@H](CO)[C@@H](O)[C@@H]2O)[C@H](O)[C@H](O)[C@H]1O [Rhoifolin],0.127 (inactive)
